Laboratory results as given in PubChem BioAssay (EPA / NIEHS).
Records with an inconclusive call do not appear. Calls of active or inactive are those of the source. How the source made its calls: active means hit-call score of the fitted dose curve at least 0.9, where 1 is the maximum; inconclusive means response in the unintended direction; inactive means score below 0.9.

Experiment: Tanguay_ZF_120hpf_PE_legacy: (Legacy) Oregon State University Tanguay Lab 120 Hour Post-fertilization zebrafish Assay for Pericardial Edema (AID 2283640);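 on AC50: potency for increased incidence of pericardial edema versus DMSO baseline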
Method in brief: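 Embryos from wild-type 5D adults were staged, then dosed in 0.64% DMSO. They were kept sealed in the dark at 28C until 120 hpf. Pericardial edema was then recorded as present or absent.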

Row | SMILES | outcome | AC50
1 | C[N+]1(C)CCCCC1 | inactive | –
2 | O=[N+]([O-])c1cc(C(F)(F)F)c(Cl)c([N+](=O)[O-])c1Nc1ncc(C(F)(F)F)cc1Cl | inactive | –
3 | CCCOCC(=Nc1ccc(Cl)cc1C(F)(F)F)n1ccnc1 | inactive | –
4 | CCOP(=O)(SC(C)CC)N1CCSC1=O (stereo not given) | inactive | –
5 | CC(COc1ccc(Oc2ccccc2)cc1)Oc1ccccn1 (stereo not given) | inactive | –
6 | CN(C)[C@@H]1C(=O)C(C(N)=O)=C(O)[C@@]2(O)C(=O)C3=C(O)c4c(O)cccc4[C@@](C)(O)[C@H]3[C@H](O)[C@@H]12 | inactive | –
7 | COc1cccc(C(=O)NN(C(=O)c2cc(C)cc(C)c2)C(C)(C)C)c1C | inactive | –
8 | CCC(=NOC/C=C/Cl)C1=C(O)CC(C2CCOCC2)CC1=O (stereo not given) | inactive | –
9 | CCOP(=S)(OCC)OC(Cl)C(Cl)(Cl)Cl (stereo not given) | inactive | –
10 | CC1=NNC(=O)N(/N=C/c2cccnc2)C1 | inactive | –
11 | Cc1ccn2nc(S(=O)(=O)Nc3c(F)cccc3F)nc2n1 | inactive | –
12 | Nc1c(Cl)cc([N+](=O)[O-])cc1Cl | – | 43.1 µM (active)
13 | CCCSP(=O)(OCC)Oc1ccc(Br)cc1Cl (stereo not given) | inactive | –
14 | CCOP(=O)(OCC)Oc1cc(C)nc(C(C)C)n1 | inactive | –
15 | COc1ccc(C(=CC(=O)N2CCOCC2)c2ccc(Cl)cc2)cc1OC | – | 34.2 µM (active)
16 | CNC(=O)ON=C(C)SC | inactive | –
17 | CCCSP(=O)(OCC)SCCC | inactive | –
18 | COP(=O)(OC)OC(Br)C(Cl)(Cl)Br (stereo not given) | inactive | –

Row | SMILES | outcome | AC50
19 | CCc1cnc(C2=NC(C)(C(C)C)C(=O)N2)c(C(=O)O)c1 (stereo not given) | inactive | –
20 | Cc1nn(-c2cc(NS(C)(=O)=O)c(Cl)cc2Cl)c(=O)n1C(F)F | inactive | –
21 | C#CC(C)(C)NC(=O)c1cc(Cl)cc(Cl)c1 | inactive | –
22 | CC(C1CC1)C(O)(Cn1cncn1)c1ccc(Cl)cc1 (stereo not given) | – | 15.1 µM (active)
23 | CCNc1nc(Cl)nc(NC(C)(C)C#N)n1 | inactive | –
24 | CCCCOC(=O)[C@@H](C)Oc1ccc(Oc2ccc(C#N)cc2F)cc1 | inactive | –
25 | COP(=O)(NC(C)=O)SC (stereo not given) | inactive | –
26 | CCOP(=S)(OCC)Oc1ccc([N+](=O)[O-])cc1 | inactive | –
27 | CCc1cccc(CC)c1N(COC)C(=O)CCl | inactive | –
28 | CNc1cnn(-c2cccc(C(F)(F)F)c2)c(=O)c1Cl | inactive | –
29 | CCOP(=S)(Oc1cnc(C(C)(C)C)nc1)OC(C)C (stereo not given) | inactive | –
30 | CSc1nc(NC(C)C)nc(NC(C)C)n1 | inactive | –
31 | CN1COCN(Cc2cnc(Cl)s2)C1=N[N+](=O)[O-] | inactive | –
32 | O=C(O)c1cc(Oc2ccc(C(F)(F)F)cc2Cl)ccc1[N+](=O)[O-] | inactive | –
33 | C=C(C)[C@H]1Cc2c(ccc3c2O[C@@H]2COc4cc(OC)c(OC)cc4[C@@H]2C3=O)O1 | inactive | –
34 | CNC(=O)Oc1cccc2c1OC(C)(C)O2 | inactive | –
35 | CCCOc1nn(C(=O)NS(=O)(=O)c2ccccc2C(=O)OC)c(=O)n1C | inactive | –
